Measured values as given in a collection of fitness landscapes (doi:10.1038/s41467-024-54723-y).
In all, about 18,000 sequences were measured (“TetR repression strength (sort-seq, GFP reporter)”: median about 0.23, highest 2% from about 0.68 on). The entries come from a sample that favours the highest values as a whole.

target: TetR (class B, Tn10) (UniProt P04483); assay: TetR repression strength (sort-seq, GFP reporter) (relative to tetO2 = 1); higher = stronger repression; details: E. coli
Summary of the method: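 Escherichia coli SIG10-MAX cells carried a low-copy plasmid library in which eight operator positions were randomized between a constitutive promoter and sfGFP, and TetR was expressed constitutively. After 5 h of growth at 37 °C in LB with 50 µg/mL chloramphenicol, 10^6 cells were FACS-sorted into 13 fluorescence bins, and each bin was Illumina-sequenced. Repression strength was the top bin index plus one minus the read-weighted mean bin, divided by the value for the unaltered operator. Across three independent transformations, only library members with ≥30 reads in every replicate and a CV ≤0.5 were averaged.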

TetR (class B, Tn10), sequence (P04483 whole entry): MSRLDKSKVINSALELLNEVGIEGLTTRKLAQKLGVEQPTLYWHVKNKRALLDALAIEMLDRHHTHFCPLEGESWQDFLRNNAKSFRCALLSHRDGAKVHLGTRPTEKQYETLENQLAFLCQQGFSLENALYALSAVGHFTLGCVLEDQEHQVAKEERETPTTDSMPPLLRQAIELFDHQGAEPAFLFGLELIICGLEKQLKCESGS

| Sequence | TetR repression strength |
| --- | --- |
| TCCCGAGTAGTGAGGGAGA | 0.242 |
| TCCCTGTTAGTGGGAGAGA | 0.189 |
| TCCCCTCCAGTGGGGGAGA | 0.225 |
| TCCCGACTAGTCAGGGAGA | 0.515 |
| TCCCCTTGAGTTACCGAGA | 0.307 |
| TCCCGGAAAGTAGGCGAGA | 0.0444 |
| TCCCTCTTAGTTTGCGAGA | 0.796 |
| TCCCTCTCAGTGCTTGAGA | 0.661 |
| TCCCTAGTAGTTGCGGAGA | 0.322 |
| TCCCAGGGAGTGGGCGAGA | 0.312 |
| TCCCGGATAGTAGCGGAGA | 0.329 |
| TCCCGGGTAGTGACGGAGA | 0.181 |
| TCCCGTGAAGTGGGCGAGA | 0.0935 |
| TCCCTTGGAGTATATGAGA | 0.119 |
| TCCCTCACAGTGGGGGAGA | 0.189 |
| TCCCTTTTAGTGAATGAGA | 0.889 |
| TCCCGAATAGTCGACGAGA | 0.165 |
| TCCCGTCAAGTGGCCGAGA | 0.152 |
| TCCCCGTCAGTGCGGGAGA | 0.0283 |

| Sequence | TetR repression strength |
| --- | --- |
| TCCCAGCGAGTGCAAGAGA | 0.364 |
| TCCCTGTTAGTTTGTGAGA | 0.4 |
| TCCCAGTAAGTGGGGGAGA | 0.196 |
| TCCCTCCTAGTGCGAGAGA | 0.151 |
| TCCCGGAGAGTTTCTGAGA | 0.191 |
| TCCCTTTAAGTGCACGAGA | 0.207 |
| TCCCCGGTAGTTTGCGAGA | 0.971 |
| TCCCACGAAGTAGGGGAGA | 0.104 |
| TCCCAGGCAGTTGACGAGA | 0.698 |
| TCCCTGTAAGTCAGCGAGA | 0.494 |
| TCCCCCCTAGTTGTGGAGA | 0.213 |
| TCCCGGACAGTCGTCGAGA | 0.892 |
| TCCCCAGTAGTGGGCGAGA | 0.963 |
| TCCCCAAGAGTTATAGAGA | 0.281 |
| TCCCGATCAGTGATGGAGA | 0.482 |
| TCCCCTGCAGTGGGGGAGA | 0.225 |
| TCCCATCCAGTCAATGAGA | 0.0518 |
| TCCCCAGCAGTTTCCGAGA | 0.275 |
| TCCCCAGTAGTAGTGGAGA | 0.246 |

| Sequence | TetR repression strength |
| --- | --- |
| TCCCGGGGAGTTACGGAGA | 0.447 |
| TCCCGCCGAGTAGTCGAGA | 0.18 |
| TCCCCAGCAGTTTAGGAGA | 0.207 |
| TCCCACTCAGTGATAGAGA | 0.701 |
| TCCCGGTCAGTGGTGGAGA | 0.24 |
| TCCCGTTCAGTGACAGAGA | 0.504 |
| TCCCGCTAAGTAGGCGAGA | 0.0386 |
| TCCCCGTGAGTCGATGAGA | 0.313 |
| TCCCGTGCAGTAATCGAGA | 0.749 |
| TCCCAGGGAGTTGACGAGA | 0.0614 |
| TCCCGTCAAGTGGTTGAGA | 0.152 |
| TCCCGGTGAGTGAAAGAGA | 0.347 |
| TCCCTAGTAGTACGAGAGA | 1.22 |
| TCCCTATCAGTGAAAGAGA | 0.784 |
| TCCCAGGCAGTGTGTGAGA | 0.207 |
| TCCCTCTTAGTGTGGGAGA | 0.0777 |
| TCCCTATCAGTGACCGAGA | 0.944 |
| TCCCTGGTAGTTGCTGAGA | 0.189 |
